Assay results as given in the supplement of paper PMC8728848.
The full list was thinned out, with the strongest signals kept by preference.

Experiments:
Assay in all cases: glycan array binding signal (z-score within array); higher = stronger binding
Settings in all cases: glycan notation: IUPAC condensed, linker removed
[1] = molecular target: Fuc(a1-3)[Gal(b1-4)]GlcNAc(b1-2)Man(a1-3)[Fuc(a1-3)[Gal(b1-4)]GlcNAc(b1-2)Man(a1-6)]Man(b1-4)GlcNAc(b1-4)GlcNAc
How it was run: (§1)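 The Consortium for Functional Glycomics database supplied 3228 glycan arrays, of which those lacking an available protein sequence were dropped. The binding signal, a within-array Z-score, was averaged across arrays of the same protein sequence and across linkers. Negative scores can be read as non-binding.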

[2] = molecular target: Fuc(a1-3)[Gal(b1-4)]GlcNAc(b1-3)Gal(b1-3)[Fuc(a1-4)]GlcNAc
How it was run: as §1

[3] = molecular target: Fuc(a1-3)[Gal3S(b1-4)]Glc
How it was run: as §1

[4] = molecular target: Fuc(a1-3)[GalNAc(b1-4)]GlcNAc
How it was run: as §1

[5] = molecular target: Gal(a1-3)Gal(b1-3)GlcNAc(b1-6)GalNAc
How it was run: as §1

[6] = molecular target: Gal(a1-3)Gal(b1-4)GlcNAc
How it was run: as §1

[7] = molecular target: Gal(a1-3)Gal(b1-4)GlcNAc(b1-3)GalNAc
How it was run: as §1

[8] = molecular target: Gal(a1-3)Gal(b1-4)[Fuc(a1-3)]GlcNAc
How it was run: as §1

[9] = molecular target: Gal(b1-3)GlcNAc(b1-3)Gal(b1-3)GlcNAc
How it was run: as §1

[10] = molecular target: Gal(b1-3)GlcNAc(b1-3)Gal(b1-4)GlcNAc
How it was run: as §1

[11] = molecular target: Gal(b1-3)GlcNAc(b1-3)Gal(b1-4)[Fuc(a1-3)]GlcNAc
How it was run: as §1

[12] = molecular target: Gal(b1-4)Glc6S
How it was run: as §1

[13] = molecular target: Gal(b1-4)GlcNAc(a1-6)Gal(b1-4)GlcNAc
How it was run: as §1

[14] = molecular target: Gal(b1-4)GlcNAc(b1-2)Man(a1-3)Man(b1-4)GlcNAc(b1-4)GlcNAc
How it was run: as §1

[15] = molecular target: Gal(b1-4)GlcNAc(b1-2)Man(a1-3)[GlcNAc(b1-4)][Gal(b1-4)GlcNAc(b1-2)Man(a1-6)]Man(b1-4)GlcNAc(b1-4)GlcNAc
How it was run: as §1

[16] = molecular target: Gal(b1-4)GlcNAc(b1-2)Man(a1-6)[GlcNAc(b1-2)Man(a1-3)]Man(b1-4)GlcNAc(b1-4)GlcNAc
How it was run: as §1

[17] = molecular target: Gal(b1-4)GlcNAc(b1-3)Gal(b1-4)GlcNAc(b1-3)Gal(b1-4)GlcNAc(b1-2)Man(a1-3)[Gal(b1-4)GlcNAc(b1-3)Gal(b1-4)GlcNAc(b1-3)Gal(b1-4)GlcNAc(b1-2)Man(a1-6)]Man(b1-4)GlcNAc(b1-4)GlcNAc
How it was run: as §1

[18] = molecular target: Gal(b1-4)GlcNAc(b1-3)Gal(b1-4)GlcNAc(b1-3)Gal(b1-4)GlcNAc(b1-2)Man(a1-3)[Gal(b1-4)GlcNAc(b1-3)Gal(b1-4)GlcNAc(b1-3)Gal(b1-4)GlcNAc(b1-2)Man(a1-6)]Man(b1-4)GlcNAc(b1-4)[Fuc(a1-6)]GlcNAc
How it was run: as §1

[19] = molecular target: Gal(b1-4)GlcNAc(b1-3)Gal(b1-4)GlcNAc(b1-3)Gal(b1-4)GlcNAc(b1-2)[Gal(b1-4)GlcNAc(b1-3)Gal(b1-4)GlcNAc(b1-3)Gal(b1-4)GlcNAc(b1-6)]Man(a1-6)[Gal(b1-4)GlcNAc(b1-3)Gal(b1-4)GlcNAc(b1-3)Gal(b1-4)GlcNAc(b1-2)Man(a1-3)]Man(b1-4)GlcNAc(b1-4)[Fuc(a1-6)]GlcNAc
How it was run: as §1

[20] = molecular target: Gal(b1-4)GlcNAc(b1-3)Gal(b1-4)GlcNAc(b1-3)Gal(b1-4)GlcNAc(b1-3)Gal(b1-4)GlcNAc(b1-2)Man(a1-3)[Gal(b1-4)GlcNAc(b1-3)Gal(b1-4)GlcNAc(b1-3)Gal(b1-4)GlcNAc(b1-3)Gal(b1-4)GlcNAc(b1-2)Man(a1-6)]Man(b1-4)GlcNAc(b1-4)[Fuc(a1-6)]GlcNAc
How it was run: as §1

[21] = molecular target: Gal(b1-4)GlcNAc(b1-3)Gal(b1-4)GlcNAc(b1-3)Gal(b1-4)GlcNAc(b1-3)Gal(b1-4)GlcNAc(b1-3)Gal(b1-4)GlcNAc(b1-2)Man(a1-3)[Gal(b1-4)GlcNAc(b1-3)Gal(b1-4)GlcNAc(b1-3)Gal(b1-4)GlcNAc(b1-3)Gal(b1-4)GlcNAc(b1-3)Gal(b1-4)GlcNAc(b1-2)Man(a1-6)]Man(b1-4)GlcNAc(b1-4)GlcNAc
How it was run: as §1

[22] = molecular target: Gal(b1-4)GlcNAc(b1-3)Gal(b1-4)GlcNAc(b1-3)Gal(b1-4)GlcNAc(b1-3)Gal(b1-4)GlcNAc(b1-3)Gal(b1-4)GlcNAc(b1-2)[Gal(b1-4)GlcNAc(b1-3)Gal(b1-4)GlcNAc(b1-3)Gal(b1-4)GlcNAc(b1-3)Gal(b1-4)GlcNAc(b1-3)Gal(b1-4)GlcNAc(b1-6)]Man(a1-6)[Gal(b1-4)GlcNAc(b1-3)Gal(b1-4)GlcNAc(b1-3)Gal(b1-4)GlcNAc(b1-3)Gal(b1-4)GlcNAc(b1-3)Gal(b1-4)GlcNAc(b1-2)Man(a1-3)]Man(b1-4)GlcNAc(b1-4)[Fuc(a1-6)]GlcNAc
How it was run: as §1

[23] = molecular target: Gal(b1-4)GlcNAc(b1-3)[Gal(b1-4)GlcNAc(b1-6)]Gal(b1-4)GlcNAc
How it was run: as §1

[24] = molecular target: Gal(b1-4)GlcNAc(b1-3)[GlcNAc(b1-6)]Gal(b1-4)GlcNAc
How it was run: as §1

[25] = molecular target: Gal6S(b1-3)GlcNAc6S
How it was run: as §1

[26] = molecular target: Gal6S(b1-4)Glc
How it was run: as §1

[27] = molecular target: GalNAc(b1-4)GlcNAc(b1-3)GalNAc(b1-4)GlcNAc
How it was run: as §1

[28] = molecular target: GalNAc(b1-4)GlcNAc6S
How it was run: as §1

[29] = molecular target: GlcNAc(a1-4)Gal(b1-4)GlcNAc(b1-3)Gal(b1-4)GlcNAc
How it was run: as §1

[30] = molecular target: GlcNAc(b1-2)Man(a1-3)[GlcNAc(b1-4)][GlcNAc(b1-2)Man(a1-6)]Man(b1-4)GlcNAc(b1-4)[Fuc(a1-6)]GlcNAc
How it was run: as §1

B1: CC1G-10077 (Coprinopsis cinerea), A8NDT7 (protein)
chain: MALNEGVYWIRNSRFTNKVLDLDAANVAKGTSILDFNEHGTFNENHNQLWIVERFQSRDTYLIRSVHSNLVLDLSQGLSANGTPILCWTQHGGTNQQWRIEWVKDDNKTPLYRIVSVATGTAISHNEDDSSAYTVAWSVDDGPKQLWSFDPFVTPLLYRLRVKSTSRVLDLAAASADNGTLALAWEQHTAITKRNQLWWLPYRSGAEEYTIQCLETSTVADLSGGNSGNGTPIYGWQSHGGRNQQWKFEPTSDSGDYYHIKNVEGGSVMDAYMNDSQKRVGGWSNNGGDNQKWLLDPLPSPGPGWVLIQNGGTGKFLCSTPSGDIGTADGPETVYDYSVQWRFIQREYTGVYHVVNRATGAYLRQIGTSMPSIGLAEENDDELKDWWMLETYDNSEIGLASIISRWTGNVLDHYGGVSVQALDNNTENSYRSWAIIPARDWLTSFSLVNGQGGLCLAAQYAREETRLSTTANVNDFHAQWVFRKPSGSSGYTIQNKYNNHYVGGTSARWELVVCCNKYFGIRNTSTQKYLAIEDGQVTFQDQDMTDRKQCWELCSGRATDTSGNDYDLIYMDDDLLEVMIPWVGDKQGDLKHYIEKRATKKPPKDKGGWQLPAAGLIKKPKFNDIRQLLQELIEQWEWDVVNEEREQIQTLVSIDEAEARRLLGRRPHPDIVAAYQRSRSSTLFRIDRQGYFNIAGDRYVNIQGQYGDDSYFHIALPVGVRFGREQIRRFLRDSLDRSTSVTITPTTCKPPSGGPDYNRDPDSDGDNSWIKWTIAVVGTSAIKHSEL
**Q.** With B1 as the binder, how does the “glycan array binding signal (z-score)” value [1] read?
**A.** Its value is -0.467.

**Q.** And the “glycan array binding signal (z-score)” value [2]?
**A.** The value was -0.51.

**Q.** What about the “glycan array binding signal (z-score)” value [3] of the same binder?
**A.** Its value is -0.424.

**Q.** And the “glycan array binding signal (z-score)” value [4]?
**A.** Its value is -0.4.

**Q.** What about the “glycan array binding signal (z-score)” value [5] of the same binder?
**A.** Its value is 1.19.

**Q.** What about the “glycan array binding signal (z-score)” value [6] of the same binder?
**A.** Its value is 0.177.

**Q.** What about the “glycan array binding signal (z-score)” value [7] of the same binder?
**A.** Its value is -0.3.

**Q.** And the “glycan array binding signal (z-score)” value [8]?
**A.** Its value is 0.744.

**Q.** What about the “glycan array binding signal (z-score)” value [9] of the same binder?
**A.** The value was 0.08.

**Q.** What about the “glycan array binding signal (z-score)” value [10] of the same binder?
**A.** The value was 0.142.

**Q.** What about the “glycan array binding signal (z-score)” value [11] of the same binder?
**A.** The value was 0.199.

**Q.** And the “glycan array binding signal (z-score)” value [12]?
**A.** The value was -0.024.

**Q.** And the “glycan array binding signal (z-score)” value [13]?
**A.** The value was 3.26.

**Q.** What about the “glycan array binding signal (z-score)” value [14] of the same binder?
**A.** Its value is 1.15.

**Q.** And the “glycan array binding signal (z-score)” value [15]?
**A.** The value was 0.424.

**Q.** What about the “glycan array binding signal (z-score)” value [16] of the same binder?
**A.** Its value is 3.12.

**Q.** What about the “glycan array binding signal (z-score)” value [17] of the same binder?
**A.** Its value is 2.19.

**Q.** And the “glycan array binding signal (z-score)” value [18]?
**A.** Its value is 3.5.

**Q.** What about the “glycan array binding signal (z-score)” value [19] of the same binder?
**A.** The value was 3.22.

**Q.** And the “glycan array binding signal (z-score)” value [20]?
**A.** The value was 3.19.

**Q.** And the “glycan array binding signal (z-score)” value [21]?
**A.** The value was 3.72.

**Q.** What about the “glycan array binding signal (z-score)” value [22] of the same binder?
**A.** Its value is 3.25.

**Q.** What about the “glycan array binding signal (z-score)” value [23] of the same binder?
**A.** Its value is 1.18.

**Q.** What about the “glycan array binding signal (z-score)” value [24] of the same binder?
**A.** Its value is 3.85.

**Q.** What about the “glycan array binding signal (z-score)” value [25] of the same binder?
**A.** Its value is -0.314.

**Q.** And the “glycan array binding signal (z-score)” value [26]?
**A.** The value was 0.062.

**Q.** What about the “glycan array binding signal (z-score)” value [27] of the same binder?
**A.** The value was 4.2.

**Q.** What about the “glycan array binding signal (z-score)” value [28] of the same binder?
**A.** Its value is 4.35.

**Q.** What about the “glycan array binding signal (z-score)” value [29] of the same binder?
**A.** The value was -0.431.

**Q.** What about the “glycan array binding signal (z-score)” value [30] of the same binder?
**A.** The value was -0.482.
